Here are results for 22 compounds from PubChem BioAssay (NCATS).

Molecules are shown by their SMILES. Records with an inconclusive call do not appear. A call without a number means that no potency is given here. The source made the active and inactive calls. Calls follow the shape of the dose curve; as a rule, active = well fitted inhibition curve with a large enough effect; inconclusive = small, poorly fitted or top-dose-only effect; inactive = flat fitted curve, though single readings scatter.

The experiment has as its system Zika virus NS2B-NS3 protease. Kind of experiment: Primary screen GU AMC qHTS for Zika virus inhibitors (AID 1347154). Also: nearly all actives have a fitted effect of over 70% in size. The following applies: Zika NS2B-NS3 unlinked protease, AMC fluorogenic substrate; series mostly up to 54.1 µM. The essentials: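 Unlinked Zika NS2B hydrophilic domain/NS3 protease domain noncovalent complex (25 nM final) in 10 mM Tris-HCl pH 8.0, 0.01% Tween 20, with AMC peptide substrate. Fluorescence (ex 340, em 450 nm) change over 15 min, room temperature; percent inhibition fitted to 4-parameter Hill equation.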
(In general: qHTS replaces the single test concentration by a dilution series.)
For `COc1ccc(C(=O)NCc2ccc(OCCN(C)C)cc2)cc1OC`, the Potency result was “inactive”.
For `CCCNC(C)C(=O)Nc1c(C)csc1C(=O)OC` (configuration not stated) the value was “inactive”.
For `O=C(O)c1ccc[n+]([O-])c1` the value was “inactive”.
On to `CC(C)NC[C@@H](O)COc1ccc(CC(N)=O)cc1`, for which the Potency entry is “inactive”.
Take `NC(N)=NS(=O)(=O)c1ccc(N)cc1`: the Potency result is “inactive”.
In the case of `FC(F)(F)C(Cl)Br` (configuration not stated), the Potency entry is “inactive”.
Turning to `C=CCNC(N)=S`, the Potency entry is “inactive”.
For `Nc1ncnc2c1ncn2[C@@H]1O[C@H](COP(=O)(O)O)[C@@H](O)[C@H]1O` the value was “inactive”; for `NC(=O)c1ccc([N+](=O)[O-])cc1Cl`, “inactive”.
As to `CN1C(=O)CC(c2ccccc2)C1=O` (configuration not stated), the Potency result is “inactive”.
Turning to `COc1nccnc1NS(=O)(=O)c1ccc(N)cc1`, the Potency entry was “inactive”.
For `O=C(OOC(=O)c1ccccc1)c1ccccc1` the value was “inactive”; for `Cc1c(NC(C)C)c(=O)n(-c2ccccc2)n1C`, “inactive”.
For `CC1(C)S[C@@H]2[C@H](N=CN3CCCCCC3)C(=O)N2[C@H]1C(=O)O` the value was “inactive”; for `CCC(C)(CN(C)C)OC(=O)c1ccccc1` (configuration not stated), “inactive”.
Consider `O=C1c2ccccc2S(=O)(=O)N1CCCCN1CCN(c2ncccn2)CC1`, for which the Potency entry was “inactive”.
In the case of `CCOc1ccccc1O[C@H](c1ccccc1)[C@H]1CNCCO1`, the Potency result is “inactive”.
With `CC1(c2ccccc2)OC(C(=O)O)=CC1=O` (configuration not stated), the Potency entry is “inactive”.
For `CCN(CC)CC1CCCCN1CC(=O)N1c2ccccc2C(=O)Nc2cccnc21` (configuration not stated) the value was “inactive”; for `CC(O)CCCCn1c(=O)c2c(ncn2C)n(C)c1=O` (configuration not stated), “inactive”.
To `CCS(=O)(=O)CCn1c([N+](=O)[O-])cnc1C` belongs “inactive”; to `CN/C(=C\[N+](=O)[O-])NCCSCc1csc(CN(C)C)n1`, “inactive”.
